Laboratory results as given in PMC7862700, “An all-to-all approach to the identification of sequence-specific readers for epigenetic DNA modifications on cytosine”.

Tests used:
Test in all cases: DAPPL (digital affinity profiling via proximity ligation, sequencing); 10 mM Tris-HCl pH 7.5, 50 mM NaCl, 1 mM DTT, 4% glycerol, room temperature, 30 min; GST-TFs on glutathione beads, 16-mer random dsDNA library, 0.1% formaldehyde crosslink after washing; high values mean tight binding
Conditions in all cases: protein: recombinant; tags: N-terminal GST; dsDNA, one strand shown
[1] = target: T1, FLI1 (Homo sapiens, UniProt Q01543 1-452)
T1 sequence: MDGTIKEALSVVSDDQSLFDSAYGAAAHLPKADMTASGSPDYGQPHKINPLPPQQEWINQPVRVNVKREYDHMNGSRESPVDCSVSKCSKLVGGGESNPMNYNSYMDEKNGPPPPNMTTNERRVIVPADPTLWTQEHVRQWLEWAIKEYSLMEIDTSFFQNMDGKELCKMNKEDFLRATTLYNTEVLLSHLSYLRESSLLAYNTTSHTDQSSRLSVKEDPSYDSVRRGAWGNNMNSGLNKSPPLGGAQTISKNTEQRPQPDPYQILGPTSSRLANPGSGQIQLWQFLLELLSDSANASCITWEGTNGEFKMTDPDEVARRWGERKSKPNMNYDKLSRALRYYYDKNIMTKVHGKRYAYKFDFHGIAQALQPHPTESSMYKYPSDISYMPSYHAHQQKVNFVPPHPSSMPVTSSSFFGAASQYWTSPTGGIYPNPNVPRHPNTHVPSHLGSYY
In short: (§1)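 The binding signal reported is, for every hexamer, its read frequency for a factor over its read frequency for the tag-only sample. Reads came from pools of yeast-expressed, GST-fused human transcription factors on glutathione beads, barcoded with DNA and mixed with that sample, which were incubated with 200 nmole of a random double-stranded 16-mer DNA library in Tris/NaCl/DTT/glycerol buffer at room temperature for 30 min. After washing, the pools were crosslinked with 0.1% formaldehyde, proximity-ligated with BsaI/T4 ligase for 1 h at 37 °C, PCR-amplified and sequenced on an Illumina NextSeq500.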

[2] = target: T2, ELK1 (Homo sapiens, UniProt P19419 1-428)
T2 sequence: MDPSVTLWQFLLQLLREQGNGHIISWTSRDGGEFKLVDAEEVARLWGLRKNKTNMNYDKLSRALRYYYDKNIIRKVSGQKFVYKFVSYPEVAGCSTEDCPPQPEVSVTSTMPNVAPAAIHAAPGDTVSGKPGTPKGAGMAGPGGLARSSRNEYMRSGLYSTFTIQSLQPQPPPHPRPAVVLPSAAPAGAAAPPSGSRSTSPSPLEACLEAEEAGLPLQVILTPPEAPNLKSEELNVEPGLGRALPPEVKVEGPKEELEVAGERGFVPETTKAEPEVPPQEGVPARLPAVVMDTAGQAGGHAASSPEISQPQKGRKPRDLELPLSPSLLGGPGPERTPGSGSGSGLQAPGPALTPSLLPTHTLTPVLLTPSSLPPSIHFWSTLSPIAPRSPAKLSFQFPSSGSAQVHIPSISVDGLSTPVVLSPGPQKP
In short: as §1

[3] = target: T3, GABPA (Homo sapiens, UniProt Q06546 1-454)
T3 sequence: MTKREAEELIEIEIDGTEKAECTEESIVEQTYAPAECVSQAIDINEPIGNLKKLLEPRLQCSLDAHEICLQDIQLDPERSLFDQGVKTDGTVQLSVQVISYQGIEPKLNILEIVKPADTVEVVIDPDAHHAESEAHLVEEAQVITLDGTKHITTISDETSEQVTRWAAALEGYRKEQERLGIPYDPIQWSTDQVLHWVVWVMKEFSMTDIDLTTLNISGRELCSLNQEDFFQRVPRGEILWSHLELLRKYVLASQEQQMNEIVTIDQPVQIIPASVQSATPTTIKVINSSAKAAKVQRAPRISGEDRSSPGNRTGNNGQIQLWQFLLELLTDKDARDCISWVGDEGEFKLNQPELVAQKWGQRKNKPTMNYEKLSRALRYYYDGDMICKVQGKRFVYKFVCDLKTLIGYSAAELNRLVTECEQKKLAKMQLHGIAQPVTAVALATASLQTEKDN
In short: as §1

[4] = target: T4, ERG (Homo sapiens, UniProt P11308 1-479)
T4 sequence: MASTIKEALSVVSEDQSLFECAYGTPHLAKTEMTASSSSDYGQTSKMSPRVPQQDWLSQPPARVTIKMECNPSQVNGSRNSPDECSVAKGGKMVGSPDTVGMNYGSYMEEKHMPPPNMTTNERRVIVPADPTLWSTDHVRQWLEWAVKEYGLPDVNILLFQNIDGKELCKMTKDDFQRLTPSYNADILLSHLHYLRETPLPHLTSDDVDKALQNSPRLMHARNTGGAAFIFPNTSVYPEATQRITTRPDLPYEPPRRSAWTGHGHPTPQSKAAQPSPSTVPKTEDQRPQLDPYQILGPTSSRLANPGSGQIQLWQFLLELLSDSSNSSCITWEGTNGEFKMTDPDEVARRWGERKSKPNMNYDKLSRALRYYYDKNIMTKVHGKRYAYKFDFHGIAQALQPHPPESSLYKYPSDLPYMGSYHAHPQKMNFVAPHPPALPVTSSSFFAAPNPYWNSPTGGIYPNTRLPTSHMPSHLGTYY
In short: as §1

[5] = target: ELF1 (Homo sapiens, UniProt P32519 1-619)
ELF1, sequence (P32519 whole entry): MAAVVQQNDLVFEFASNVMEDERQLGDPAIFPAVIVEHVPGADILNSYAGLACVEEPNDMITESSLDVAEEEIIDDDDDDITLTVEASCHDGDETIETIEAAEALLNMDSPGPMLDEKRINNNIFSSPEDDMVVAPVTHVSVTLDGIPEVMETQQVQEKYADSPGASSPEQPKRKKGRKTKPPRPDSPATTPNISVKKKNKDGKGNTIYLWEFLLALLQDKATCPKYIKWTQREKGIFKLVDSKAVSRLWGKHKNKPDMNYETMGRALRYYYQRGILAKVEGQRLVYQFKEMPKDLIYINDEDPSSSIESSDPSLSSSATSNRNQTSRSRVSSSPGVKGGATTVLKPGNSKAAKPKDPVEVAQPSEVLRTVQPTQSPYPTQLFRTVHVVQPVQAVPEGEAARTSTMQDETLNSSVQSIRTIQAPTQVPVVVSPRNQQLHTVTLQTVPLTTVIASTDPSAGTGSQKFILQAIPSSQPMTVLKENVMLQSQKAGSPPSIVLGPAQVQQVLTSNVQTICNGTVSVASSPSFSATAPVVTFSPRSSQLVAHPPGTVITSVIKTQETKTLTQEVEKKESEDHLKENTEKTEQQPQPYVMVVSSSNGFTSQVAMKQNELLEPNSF
In short: as §1

[6] = target: T5, EHF (Homo sapiens, UniProt Q9NZC4 1-300)
T5 sequence: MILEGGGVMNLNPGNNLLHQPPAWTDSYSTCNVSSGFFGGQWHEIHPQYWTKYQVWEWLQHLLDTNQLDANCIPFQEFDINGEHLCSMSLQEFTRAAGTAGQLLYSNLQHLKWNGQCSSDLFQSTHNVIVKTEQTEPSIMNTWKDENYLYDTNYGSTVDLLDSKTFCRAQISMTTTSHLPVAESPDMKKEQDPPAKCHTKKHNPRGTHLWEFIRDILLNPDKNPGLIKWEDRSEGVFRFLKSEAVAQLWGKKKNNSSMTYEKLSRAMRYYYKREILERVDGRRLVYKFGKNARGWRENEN
In short: as §1

[7] = target: SPI1 (Homo sapiens, UniProt P17947 1-270)
In short: as §1

[8] = target: SPIB (Homo sapiens, UniProt Q01892 1-262)
SPIB, sequence (Q01892 whole entry): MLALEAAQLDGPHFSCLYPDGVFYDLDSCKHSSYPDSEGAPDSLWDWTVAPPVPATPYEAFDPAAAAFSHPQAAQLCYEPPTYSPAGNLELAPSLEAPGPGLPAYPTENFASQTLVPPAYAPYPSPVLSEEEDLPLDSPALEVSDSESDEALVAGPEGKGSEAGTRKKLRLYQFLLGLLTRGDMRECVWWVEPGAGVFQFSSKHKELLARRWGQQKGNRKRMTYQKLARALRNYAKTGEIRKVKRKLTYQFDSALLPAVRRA
In short: as §1

[9] = target: T6, ELK3 (Homo sapiens, UniProt P41970 1-407)
T6 sequence: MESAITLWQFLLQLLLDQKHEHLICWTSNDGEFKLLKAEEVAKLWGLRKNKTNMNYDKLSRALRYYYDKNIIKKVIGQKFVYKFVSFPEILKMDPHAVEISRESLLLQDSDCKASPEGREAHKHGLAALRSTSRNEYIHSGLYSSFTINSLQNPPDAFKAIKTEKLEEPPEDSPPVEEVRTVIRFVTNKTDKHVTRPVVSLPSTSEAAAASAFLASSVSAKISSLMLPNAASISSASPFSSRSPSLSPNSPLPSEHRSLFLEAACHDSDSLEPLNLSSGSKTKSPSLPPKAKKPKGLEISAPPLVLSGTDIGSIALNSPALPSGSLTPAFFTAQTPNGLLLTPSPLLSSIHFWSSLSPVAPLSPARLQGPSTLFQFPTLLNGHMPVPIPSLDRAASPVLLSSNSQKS
In short: as §1

| Sequence | binding signal [1] | binding signal [2] | binding signal [3] | binding signal [4] | binding signal [5] | binding signal [6] | binding signal [7] | binding signal [8] | binding signal [9] |
| --- | --- | --- | --- | --- | --- | --- | --- | --- | --- |
| GGACCT | 1.42 fold enrichment (6-mer frequency, TF over GST control) | 1.37 fold enrichment (6-mer frequency, TF over GST control) | 1.41 fold enrichment (6-mer frequency, TF over GST control) | 1.33 fold enrichment (6-mer frequency, TF over GST control) | 1.35 fold enrichment (6-mer frequency, TF over GST control) | 1.35 fold enrichment (6-mer frequency, TF over GST control) | 1.28 fold enrichment (6-mer frequency, TF over GST control) | 1.33 fold enrichment (6-mer frequency, TF over GST control) | 1.37 fold enrichment (6-mer frequency, TF over GST control) |
| TTCACG | 1.48 fold enrichment (6-mer frequency, TF over GST control) | 1.44 fold enrichment (6-mer frequency, TF over GST control) | 1.41 fold enrichment (6-mer frequency, TF over GST control) | 1.37 fold enrichment (6-mer frequency, TF over GST control) | 1.38 fold enrichment (6-mer frequency, TF over GST control) | 1.29 fold enrichment (6-mer frequency, TF over GST control) | 1.3 fold enrichment (6-mer frequency, TF over GST control) | 1.31 fold enrichment (6-mer frequency, TF over GST control) | 1.42 fold enrichment (6-mer frequency, TF over GST control) |
| AGTATT | 1.12 fold enrichment (6-mer frequency, TF over GST control) | 1.19 fold enrichment (6-mer frequency, TF over GST control) | 1.1 fold enrichment (6-mer frequency, TF over GST control) | 1.2 fold enrichment (6-mer frequency, TF over GST control) | 1.14 fold enrichment (6-mer frequency, TF over GST control) | 1.15 fold enrichment (6-mer frequency, TF over GST control) | 1.1 fold enrichment (6-mer frequency, TF over GST control) | 1.17 fold enrichment (6-mer frequency, TF over GST control) | 1.14 fold enrichment (6-mer frequency, TF over GST control) |
| GCTCCG | 1.37 fold enrichment (6-mer frequency, TF over GST control) | 1.4 fold enrichment (6-mer frequency, TF over GST control) | 1.35 fold enrichment (6-mer frequency, TF over GST control) | 1.36 fold enrichment (6-mer frequency, TF over GST control) | 1.32 fold enrichment (6-mer frequency, TF over GST control) | 1.45 fold enrichment (6-mer frequency, TF over GST control) | 1.25 fold enrichment (6-mer frequency, TF over GST control) | 1.19 fold enrichment (6-mer frequency, TF over GST control) | 1.44 fold enrichment (6-mer frequency, TF over GST control) |
| GTACTT | 1.92 fold enrichment (6-mer frequency, TF over GST control) | 2.32 fold enrichment (6-mer frequency, TF over GST control) | 1.81 fold enrichment (6-mer frequency, TF over GST control) | 1.88 fold enrichment (6-mer frequency, TF over GST control) | 1.9 fold enrichment (6-mer frequency, TF over GST control) | 1.96 fold enrichment (6-mer frequency, TF over GST control) | 1.94 fold enrichment (6-mer frequency, TF over GST control) | 1.78 fold enrichment (6-mer frequency, TF over GST control) | 2.51 fold enrichment (6-mer frequency, TF over GST control) |
| TATAGG | 1.14 fold enrichment (6-mer frequency, TF over GST control) | 1.06 fold enrichment (6-mer frequency, TF over GST control) | 1.19 fold enrichment (6-mer frequency, TF over GST control) | 1.18 fold enrichment (6-mer frequency, TF over GST control) | 1.15 fold enrichment (6-mer frequency, TF over GST control) | 1.28 fold enrichment (6-mer frequency, TF over GST control) | 1.23 fold enrichment (6-mer frequency, TF over GST control) | 1.27 fold enrichment (6-mer frequency, TF over GST control) | 1.08 fold enrichment (6-mer frequency, TF over GST control) |
| TTACGG | 1.3 fold enrichment (6-mer frequency, TF over GST control) | 1.23 fold enrichment (6-mer frequency, TF over GST control) | 1.22 fold enrichment (6-mer frequency, TF over GST control) | 1.31 fold enrichment (6-mer frequency, TF over GST control) | 1.26 fold enrichment (6-mer frequency, TF over GST control) | 1.31 fold enrichment (6-mer frequency, TF over GST control) | 1.37 fold enrichment (6-mer frequency, TF over GST control) | 1.38 fold enrichment (6-mer frequency, TF over GST control) | 1.48 fold enrichment (6-mer frequency, TF over GST control) |
